Data as given in PubChem BioAssay (NCATS).
Results filed as inconclusive are left out. Active and inactive are the calls of the source. Unless noted, calls come from the whole dose curve; as a rule, active = well fitted cell-killing curve with a large enough effect; inconclusive = small, poorly fitted or top-dose-only effect; inactive = flat fitted curve, though single readings scatter.

Legend:
[1] = Cell Viability - LYMP2-025 (AID 976); conditions: LYMP2-025 lymphoblastoid cell viability; series mostly up to 92.2 µM
Procedure, shortened: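 Human lymphoblastoid LYMP2-025 cells (2500/well) were pre-incubated 5 hr at 37 C, then treated with compounds for 24 hr at 37 C in complete medium. Viability was read as intracellular ATP by CellTiter-Glo luminescence; AC50 from Hill fits.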

[2] = Cell Viability - LYMP2-002 (AID 977); conditions: LYMP2-002 lymphoblastoid cell viability, qHTS; series mostly up to 92.2 µM;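 note: compound exposure lasted 24 h at 37 °C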
Procedure, shortened: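 Cytotoxicity is scored as concentration-dependent loss of cellular ATP in a human lymphoblastoid line after 24 hr compound treatment at 37 C. AC50 is obtained by modelling concentration-response data with the Hill equation.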

[3] = Cell Viability - LYMP2-006 (AID 978); conditions: LYMP2-006 lymphoblastoid cell viability, qHTS; series mostly up to 92.2 µM; note: nearly all actives have a fitted effect of over 60% in size
Procedure, shortened: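 Cells are seeded at 2500 per well and rested 5 hr at 37 C. Compounds are added across a concentration series for 24 hr at 37 C, after which ATP is quantified by luciferase luminescence.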

[4] = Cell Viability - LYMP2-007 (AID 979); conditions: LYMP2-007 lymphoblastoid cell viability; series mostly up to 92.2 µM;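 note: cells exposed to compound for 24 h before reading; nearly all actives have a fitted effect of over 60% in size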
Procedure, shortened: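 Human lymphoblastoid cells (2500/well) were plated in complete medium, incubated 5 hr at 37 C, then exposed to compounds for 24 hr at 37 C. Intracellular ATP was read by CellTiter-Glo luminescence after 30 min at room temperature; AC50 from Hill fits.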

[5] = Cell Viability - LYMP2-008 (AID 980); conditions: LYMP2-008 lymphoblastoid cell viability, qHTS; series mostly up to 92.2 µM; note: nearly all actives have a fitted effect of over 60% in size
Procedure, shortened: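 Human lymphoblastoid cells (2500/well) were plated, held 5 hr at 37 C, then exposed to compounds for 24 hr at 37 C in complete medium. Intracellular ATP was read by CellTiter-Glo luminescence; AC50 from Hill-fitted concentration-response.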

[6] = Cell Viability - LYMP2-010 (AID 981); conditions: LYMP2-010 lymphoblastoid cell viability, qHTS; series mostly up to 92.2 µM; note: nearly all actives have a fitted effect of over 55% in size
Procedure, shortened: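 Human lymphoblastoid LYMP2-010 cells (2500/well) were preincubated 5 hr at 37 C, then exposed to compounds for 24 hr at 37 C in complete medium. Intracellular ATP was measured by CellTiter-Glo luminescence after 30 min at room temperature; AC50 from Hill-fitted concentration-response.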

[7] = Cell Viability - LYMP2-012 (AID 982); conditions: LYMP2-012 lymphoblastoid cell viability qHTS; series mostly up to 92.2 µM;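 note: cellular ATP by luciferase luminescence where a drop means cytotoxicity; cells exposed to compound for one day before reading; nearly all actives have a fitted effect of over 55% in size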
[8] = Cell Viability - LYMP2-014 (AID 983); conditions: LYMP2-014 lymphoblastoid cells, viability qHTS; series mostly up to 92.2 µM; note: nearly all actives have a fitted effect of over 50% in size
Procedure, shortened: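 Human lymphoblastoid cells (2500/well) were pre-incubated 5 hr at 37 C, then exposed to compounds in complete medium for 24 hr at 37 C. Intracellular ATP was read by CellTiter-Glo luminescence after 30 min at room temperature; AC50 from Hill fits.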

[9] = Cell Viability - LYMP2-018 (AID 985); conditions: LYMP2-018 lymphoblastoid cells, viability (qHTS); series mostly up to 92.2 µM;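 note: compound exposure lasted 24 hr at 37 °C; nearly all actives have a fitted effect of over 50% in size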
Procedure, shortened: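 Human lymphoblastoid cells (2500/well) were pre-incubated 5 hr at 37 C, then exposed to compounds for 24 hr at 37 C in complete medium. Viability was read as intracellular ATP by CellTiter-Glo luminescence; AC50 values came from Hill-equation fits.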

[10] = Cell Viability - LYMP2-020 (AID 986); conditions: series mostly up to 92.2 µM; note: nearly all actives have a fitted effect of over 55% in size
Procedure, shortened: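 Human lymphoblastoid cells, 2500/well, were pre-incubated 5 hr at 37 C, then exposed to compounds for 24 hr at 37 C in complete medium. Intracellular ATP was read by CellTiter-Glo luminescence, and AC50 was derived by Hill fitting of concentration-response data.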

[11] = Cell Viability - LYMP2-022 (AID 987); conditions: LYMP2-022 lymphoblastoid cell viability; series mostly up to 92.2 µM; note: nearly all actives have a fitted effect of over 55% in size
Procedure, shortened: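 Human lymphoblastoid cells, 2500/well, preincubated 5 hr at 37 C, then exposed to compounds over a concentration range for 24 hr at 37 C in complete medium. Viability read as intracellular ATP by CellTiter-Glo luminescence after 30 min at room temperature; AC50 from Hill fits.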

[12] = Cell Viability - LYMP2-024 (AID 988); conditions: LYMP2-024 lymphoblastoid cell viability; series mostly up to 92.2 µM; note: nearly all actives have a fitted effect of over 60% in size
Procedure, shortened: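 Human lymphoblastoid cells (2500/well) in complete medium were preincubated 5 hr at 37 C, then exposed to compounds for 24 hr at 37 C. Intracellular ATP was read by CellTiter-Glo luminescence; AC50 from Hill-equation fits of concentration-response data.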

[13] = Cell Viability - LYMP2-026 (AID 989); conditions: LYMP2-026 lymphoblastoid cell viability, qHTS; series mostly up to 92.2 µM; note: nearly all actives have a fitted effect of over 50% in size
Procedure, shortened: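 Human lymphoblastoid cells (2500/well) in complete medium were preincubated 5 hr at 37 C, then exposed to compounds for 24 hr at 37 C. Cellular ATP was read by CellTiter-Glo luminescence; AC50 from Hill-equation fits of concentration-response data.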

[14] = Cell Viability - LYMP1-002 - Assay at 24 hr (AID 993); conditions: LYMP1-002 lymphoblastoid cells viability; series mostly up to 92.2 µM
Procedure, shortened: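 Human lymphoblastoid LYMP1-002 cells, 2500/well in complete medium, were treated with compounds for 24 h at 37 C; intracellular ATP was read by CellTiter-Glo luminescence. AC50 values came from Hill-equation fits of qHTS concentration-response data.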

[15] = Cell Viability - LYMP1-002 - Assay at 40 hr (AID 994); conditions: LYMP1-002 lymphoblastoid cell viability; series mostly up to 92.2 µM; note: nearly all actives have a fitted effect of over 60% in size
Procedure, shortened: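 Human lymphoblastoid cells, 2500/well in complete medium, were preincubated 5 hr at 37 C, then exposed to compounds for 40 hr at 37 C. Intracellular ATP was read by CellTiter-Glo luminescence after 30 min at room temperature; AC50 from Hill-equation fits.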

[16] = qHTS Assay for Identification of Small Molecule Inducers of Hypoxia Response (AID 2120; active = well fitted curve in the direction sought with a large enough effect in the signal ratio, with a control signal flat, not every such curve was filed as active; the % refers to the signal ratio); conditions: hypoxia response reporter cells, beta-lactamase ratio readout; series mostly up to 104 µM
Procedure, shortened: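 HRE-beta-lactamase reporter in CellSensor HRE-bla ME-180 cells, 2500 cells/well in Opti-MEM with 0.5% dialyzed FBS; compounds tested as titration series, 17 h at 37 degrees C. CCF4 substrate 2.5 h at room temperature; AC50 from 460/530 nm ratio.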

[17] = target: Estrogen receptor (Homo sapiens) (UniProt P03372); test: qHTS assay for small molecule antagonists of estrogen receptor alpha signaling (AID 588513; active = well fitted curve in the direction sought with a large enough effect in the signal ratio, with a control signal flat, not every such curve was filed as active; the % refers to the signal ratio); conditions: ER-alpha-UAS-bla HEK293, beta-lactamase ratio, antagonist mode; series mostly up to 76.9 µM
Procedure, shortened: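 Fluorescence from CCF4 substrate after 2 h at room temperature gave reporter activity; cells had been exposed to compound and 0.5nM 17-beta-estradiol for 18 h at 37 C. Hill-equation fitting yielded IC50 and maximal response.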

[18] = target: Estrogen receptor (Homo sapiens) (UniProt P03372); test: qHTS assay for small molecule agonists of estrogen receptor alpha signaling (AID 588514; calls by dose curve; note: nearly all actives have a fitted effect of over 70% in size); conditions: ER-alpha-UAS-bla HEK293, beta-lactamase ratio, 18 h; series mostly up to 76.8 µM
Procedure, shortened: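 ER-alpha-UAS-bla GripTite HEK 293 cells in medium with 2% charcoal/dextran-treated FBS were treated with compound titrations at 37 C for 18 hrs; beta-lactamase reporter read by CCF4 fluorescence after 2 hrs at RT.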

[19] = target: Glucocorticoid receptor (Homo sapiens) (UniProt P04150); test: qHTS assay for small molecule antagonists of glucocorticoid receptor signaling (AID 588533; active = well fitted inhibition curve with a large enough effect in the signal ratio, with a control signal flat, not every such curve was filed as active; the % refers to the signal ratio;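 note: cells stimulated with 2 nM dexamethasone as agonist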); conditions: HeLa MMTV-bla, GRE beta-lactamase ratio, antagonist mode, 18 h; series mostly up to 76.8 µM
Procedure, shortened: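 Antagonist-mode qHTS: compound titrations added to GRE-bla HeLa cells, then dexamethasone 2 nM final; 18 h, 37 C. CCF4 FRET fluorescence normalized to dexamethasone and DMSO; IC50 from Hill fit.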

[20] = qHTS assay for small molecule antagonists of peroxisome proliferator-activated receptor delta signaling (AID 588535); conditions: HEK293T PPARd-UAS-bla, beta-lactamase FRET ratio, 18 h; 460 nm channel;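 note: cells co-treated with a PPAR-delta agonist as stimulator during compound exposure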
Procedure, shortened: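 Cell-based beta-lactamase assay in antagonist mode: 4000 HEK293T PPAR-delta-UAS-bla cells per well, 5 hr preincubation then 18 hr compound incubation at 37 C. IC50 obtained by Hill equation fitting.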

Estrogen receptor (Homo sapiens), sequence (P03372 whole entry, looked up): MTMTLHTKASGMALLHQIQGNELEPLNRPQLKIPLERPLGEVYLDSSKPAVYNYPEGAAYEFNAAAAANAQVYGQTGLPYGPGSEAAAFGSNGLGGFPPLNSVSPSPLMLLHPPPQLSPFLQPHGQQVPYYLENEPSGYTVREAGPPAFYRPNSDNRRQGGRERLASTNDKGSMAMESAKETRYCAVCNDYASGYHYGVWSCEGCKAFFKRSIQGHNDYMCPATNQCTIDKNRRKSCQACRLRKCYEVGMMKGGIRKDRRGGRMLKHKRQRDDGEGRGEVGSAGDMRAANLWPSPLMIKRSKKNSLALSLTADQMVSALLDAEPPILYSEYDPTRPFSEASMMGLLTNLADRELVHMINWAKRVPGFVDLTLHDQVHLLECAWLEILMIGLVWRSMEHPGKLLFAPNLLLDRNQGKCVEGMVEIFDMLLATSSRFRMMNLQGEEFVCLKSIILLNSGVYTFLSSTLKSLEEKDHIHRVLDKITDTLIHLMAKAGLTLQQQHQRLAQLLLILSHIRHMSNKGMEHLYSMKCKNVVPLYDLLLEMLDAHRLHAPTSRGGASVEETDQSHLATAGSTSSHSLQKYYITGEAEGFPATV
Glucocorticoid receptor (Homo sapiens), sequence (P04150 whole entry, looked up): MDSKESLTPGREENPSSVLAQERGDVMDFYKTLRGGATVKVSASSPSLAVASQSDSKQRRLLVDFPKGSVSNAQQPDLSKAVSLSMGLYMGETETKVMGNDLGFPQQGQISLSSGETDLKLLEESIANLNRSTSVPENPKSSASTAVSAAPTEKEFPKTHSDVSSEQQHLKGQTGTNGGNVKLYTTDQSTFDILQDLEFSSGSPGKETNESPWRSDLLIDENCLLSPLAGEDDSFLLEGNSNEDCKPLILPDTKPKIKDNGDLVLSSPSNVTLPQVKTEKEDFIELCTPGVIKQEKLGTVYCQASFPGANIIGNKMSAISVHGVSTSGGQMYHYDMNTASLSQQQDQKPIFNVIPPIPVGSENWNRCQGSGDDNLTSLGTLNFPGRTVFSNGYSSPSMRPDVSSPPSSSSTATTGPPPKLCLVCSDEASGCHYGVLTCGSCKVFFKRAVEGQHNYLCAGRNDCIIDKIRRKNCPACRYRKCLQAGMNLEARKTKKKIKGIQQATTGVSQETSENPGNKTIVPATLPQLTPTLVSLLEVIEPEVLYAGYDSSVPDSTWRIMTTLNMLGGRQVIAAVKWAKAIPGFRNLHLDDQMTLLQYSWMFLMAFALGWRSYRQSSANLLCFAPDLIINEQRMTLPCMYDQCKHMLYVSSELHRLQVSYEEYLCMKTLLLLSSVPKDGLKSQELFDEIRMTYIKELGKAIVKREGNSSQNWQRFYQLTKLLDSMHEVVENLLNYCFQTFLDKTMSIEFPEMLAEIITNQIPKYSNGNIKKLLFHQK

C=CC(=C)CCC=C(C)C
inactive: Potency [1] | Potency [2] | Potency [3] | Potency [4] | Potency [5] | Potency [6] | Potency [7] | Potency [8] | Potency [9] | Potency [10] | Potency [11] | Potency [12] | Potency [13] | Potency [14] | Potency [15] | outcome [16] | Potency [17] | Potency [18] | Potency [19]
-12.1%: max response [20]
